Data reported in the supplement of paper PMC10681739.

Assays:
ETS1 [1] = target: T1, ETS1 (UniProt P14921); assay: ETS1 binding intensity (PBM fluorescence), ETS1 alone (arbitrary fluorescence units); higher = stronger binding; details: ETS1 concentration 1 nM; RUNX1 concentration 0 nM
T1 sequence: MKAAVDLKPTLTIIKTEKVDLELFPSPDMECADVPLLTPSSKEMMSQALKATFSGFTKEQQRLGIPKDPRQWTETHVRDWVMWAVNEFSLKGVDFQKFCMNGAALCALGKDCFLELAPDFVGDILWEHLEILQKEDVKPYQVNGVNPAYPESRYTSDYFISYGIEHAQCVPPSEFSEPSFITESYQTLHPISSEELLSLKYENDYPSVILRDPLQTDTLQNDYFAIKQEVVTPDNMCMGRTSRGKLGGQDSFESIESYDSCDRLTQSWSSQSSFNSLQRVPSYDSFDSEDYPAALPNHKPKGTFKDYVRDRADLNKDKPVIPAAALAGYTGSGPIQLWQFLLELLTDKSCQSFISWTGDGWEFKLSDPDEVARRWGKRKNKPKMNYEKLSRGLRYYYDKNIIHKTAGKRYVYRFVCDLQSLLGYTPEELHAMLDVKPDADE

ETS1 [2] = target: T1, ETS1; assay: ETS1 binding intensity (PBM fluorescence) in presence of RUNX1, normalised to ETS1-only experiment (arbitrary fluorescence units); higher = stronger binding; details: ETS1 concentration 1 nM; RUNX1 concentration 25 nM

TTACTTCTCAGGAAGCGCTGTGGGGCTGGGGTTGCT
ETS1 binding intensity (ETS1 [1]): 676
ETS1 binding intensity (ETS1 [2]): 513

TCTTTTTATTTCCTGTGCAGTCTCGCCCACAGCACT
ETS1 binding intensity (ETS1 [1]): 1070
ETS1 binding intensity (ETS1 [2]): 1030

GAAACTTCTCAAGGAAATAGCTGTGGTAAACAATAC
ETS1 binding intensity (ETS1 [1]): 725
ETS1 binding intensity (ETS1 [2]): 1730

TGGCTTGAGCTCAGGAAGTTGTGGCTGCAGTAAGCT
ETS1 binding intensity (ETS1 [1]): 1470
ETS1 binding intensity (ETS1 [2]): 1970

CTGACAGCTTCCGCACAAAGCGCGGTCTATTTCTCC
ETS1 binding intensity (ETS1 [1]): 405
ETS1 binding intensity (ETS1 [2]): 544

AGCGGTGTTTCAGGATGTGAGGGCCCGCAGGAGCCG
ETS1 binding intensity (ETS1 [1]): 666
ETS1 binding intensity (ETS1 [2]): 837

GCAGCCAGGGTAGGAAGTGGTAAGACCTCCCTGTGA
ETS1 binding intensity (ETS1 [1]): 893
ETS1 binding intensity (ETS1 [2]): 1230

GGAACGGAGGCGGAAGGGGCCCTGCGGCGACGACGT
ETS1 binding intensity (ETS1 [1]): 679
ETS1 binding intensity (ETS1 [2]): 1070

TGACTCACCTTCCTGTAGGTTGGTTTTCTGCATATC
ETS1 binding intensity (ETS1 [1]): 472
ETS1 binding intensity (ETS1 [2]): 308

TGCCTCTTCCTGTGGCTGGGCTGTATCTGACCACAC
ETS1 binding intensity (ETS1 [1]): 503
ETS1 binding intensity (ETS1 [2]): 462

TTCTTAGCAGAGGAAGCTGTTTGCGGGGAAAAAGGG
ETS1 binding intensity (ETS1 [1]): 1120
ETS1 binding intensity (ETS1 [2]): 2200

GACACCTGAGAGGATGTGTGGCTTTGTGCTATGAGA
ETS1 binding intensity (ETS1 [1]): 769
ETS1 binding intensity (ETS1 [2]): 847

GCAGGCGTGCGCTTCCGCTCCAACCCGCGCACTTCG
ETS1 binding intensity (ETS1 [1]): 1110
ETS1 binding intensity (ETS1 [2]): 1100

TTTGCACACATCCTGGCCTCCGCCTGACCACCTCCT
ETS1 binding intensity (ETS1 [1]): 483
ETS1 binding intensity (ETS1 [2]): 586

GATACTCTTCCTGTCATCCCATCCCCACAGCCTTAG
ETS1 binding intensity (ETS1 [1]): 503
ETS1 binding intensity (ETS1 [2]): 501

CTTTTTGATTTCCTCAAGCATCCCACAAATACACAG
ETS1 binding intensity (ETS1 [1]): 539
ETS1 binding intensity (ETS1 [2]): 659

CATTCCCGAGAGACTTCCGCGCCGCAGTTTCCCTGC
ETS1 binding intensity (ETS1 [1]): 523
ETS1 binding intensity (ETS1 [2]): 380

CCTGACTCTGGGTTTCCTCCCAGCCACAGACACCTG
ETS1 binding intensity (ETS1 [1]): 459
ETS1 binding intensity (ETS1 [2]): 412

CTTCCCTTGCCCCGGAAAAGGGCGGTAAGAGGGAGC
ETS1 binding intensity (ETS1 [1]): 1200
ETS1 binding intensity (ETS1 [2]): 1160
